Consider 23 compounds from PubChem BioAssay AID493056 (National Center for Advancing Translational Sciences (NCATS), 2011).

Out of some 360,000 compounds screened, about 2,400 (0.67%) were called active. This is one part of a sample in which actives are shown more often than they occur. Cut-off read from the data, not from the text of the source: active = enhancement above about 30%; inactive = the rest. Peptide text beside a SMILES is read from it. * marks the point of attachment. OPac = O=C(CO*)c1ccccc1; Bz = O=C(c1ccccc1)*

In the assay the target is Thyrotropin-releasing hormone receptor (Homo sapiens) (UniProt P34981). The assay is described as follows: qHTS for Small Molecule Agonists and Allosteric Enhancers of Human TRH Receptor: Primary Screen for Enhancers. Note: 0% is about no effect. The note with it: TRHR cells, fluo-8 calcium fluorescence, EC20 TRH enhancement; at 2 µM; stronger effect = higher value. The method, boiled down: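 Enhancer read-out: after compound pinning and an initial kinetic agonist-mode read, an EC20 of TRH (10 nM final) was injected and fluo-8 calcium signal (Ex 480/Em 530) followed at 1 s/cycle for 100 cycles in TRHR-expressing cells.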
Chain of Thyrotropin-releasing hormone receptor (Homo sapiens) (P34981 whole entry, looked up): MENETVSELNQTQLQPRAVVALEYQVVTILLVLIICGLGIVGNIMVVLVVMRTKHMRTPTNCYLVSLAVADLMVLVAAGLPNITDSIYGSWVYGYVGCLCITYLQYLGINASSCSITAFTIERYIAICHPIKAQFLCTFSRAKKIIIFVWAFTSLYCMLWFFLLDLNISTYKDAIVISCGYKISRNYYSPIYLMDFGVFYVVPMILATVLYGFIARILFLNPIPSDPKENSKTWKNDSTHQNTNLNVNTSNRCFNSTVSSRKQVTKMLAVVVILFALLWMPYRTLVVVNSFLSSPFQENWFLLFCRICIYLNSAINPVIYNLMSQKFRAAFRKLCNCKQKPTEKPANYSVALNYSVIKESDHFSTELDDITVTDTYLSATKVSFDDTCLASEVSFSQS
(qHTS replaces the single test concentration by a dilution series.)
Regarding `CCc1cc2c(cc3c(=O)n(CC(=O)N4CCN(c5cc(Cl)ccc5C)CC4)nc(CC)n32)s1`, the enhancement was -2.18% (inactive). Regarding `Cc1c(C(=O)N(C)C)sc2c1c(=O)n(-c1ccc(F)cc1)c(=O)n2CC(=O)N(C)c1ccccc1`, the enhancement is -2.28% (inactive). Consider `Cc1cccc(NC(=O)c2nnn(CC(=O)Nc3ccc(C(C)C)cc3)c2N)c1C`, for which the enhancement was 16.4% (inactive). Turning to `COc1ccc(Nc2ncc3c(n2)CCN(C(=O)OC(C)(C)C)C3)cc1`, the enhancement was 2.63% (inactive). For `CC1CCN(C(=O)COC(=O)c2cc(=O)[nH]c3ccccc23)CC1`, the enhancement was -7.78% (inactive). As to `COc1ccc(CNC(=O)C2=Cc3cccc(OC)c3OC2)cc1OC`, the enhancement is -3.7% (inactive). Turning to `CCCCN(C(=O)c1ccc2ccccc2c1)c1c(N)n(CCCC)c(=O)[nH]c1=O`, the enhancement is -1.43% (inactive). `Cc1ccc(CN2CCc3nc(N4CCN(C)CC4)ncc3C2)cc1`: the enhancement is -1.43% (inactive).

`CCC(=O)Nc1c(C(=O)N2CCN(c3ccc(F)cc3)CC2)oc2ccccc12`: the enhancement is -8.72% (inactive). As to `Cc1ccc2nc(CN3CCN(S(=O)(=O)c4ccc(C)c(C)c4)CC3)oc2c1`, the enhancement is 0.582% (inactive). In the case of `COc1ccc(C2(C)NC(=O)N(CC(=O)c3ccc4c(c3)OCO4)C2=O)cc1` (stereo not drawn), the enhancement is 2.8% (inactive).

As to `COc1ccc(NC(=O)CSc2nc(NS(=O)(=O)c3ccc(C)cc3)cc(=O)[nH]2)cc1`, the enhancement is -7.18% (inactive).

With `O=C(O)c1ccc(Nc2nc(-c3ccccc3)c3cc(Br)ccc3n2)cc1`, the enhancement was 7.15% (inactive). In the case of `CSc1nnnn1-c1c(C)cc(C)cc1C`, the enhancement is 41.9% (active). For `O=C(Cc1ccccc1)Nc1sc2c(c1C(=O)Nc1ccc(Br)cc1)CCC2`, the enhancement was 1% (inactive). `CCC(Sc1nc2n[nH]c(C)c2c(=N)n1-c1ccccc1Cl)C(=O)N(CC)CC` (stereo not drawn): the enhancement is -2.62% (inactive). In the case of `Cc1ccccc1OCc1nc2c3cnn(-c4ccccc4F)c3ncn2n1`, the enhancement is 8.56% (inactive). As for `C[N+](C)(C)CCNC(=O)c1cc[n+](Cc2ccccc2)c(/C=N/O)c1`, the enhancement was 40.4% (active). On to `O=C(COC(=O)c1c2c(nc3ccccc13)CCCC2)c1ccc(Br)s1`, for which the enhancement is 35% (active). Take `CN(C)c1ccc(NC(=O)CSc2nc(-c3ccco3)cc(C(F)(F)F)n2)cc1`: the enhancement is 10.8% (inactive). In the case of `O=C(CNC(=O)c1ccccc1)NCC(=O)OCC(=O)c1ccccc1` (Bz-Gly-Gly-OPac), the enhancement was 48.2% (active). As for `Cc1ccc(C)c(OCC(=O)Nc2sc3c(c2C#N)CCCC3)c1C`, the figure is 0.637% (inactive); as for `O=C(CC1CCCCC1)NCc1ccco1`, 14.2% (inactive).
